The text below walks through data of PubChem BioAssay AID2098 (Broad Institute, 2009).

Screen size: about 300,000 compounds; about 2,300 (0.77%) were called active.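 The calls were made as follows: active = more than half of replicate wells show activity change below -50%, luminescence cut by over half; inconclusive = some wells, but at most half, below -50%; inactive = no replicate well below -50%.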 The entries come from a sample that favours actives as a whole.

A short description of the assay: HSF1 inhibitors in luciferase reporter cells, primary screen, cell-based, NIH3T3, luminescence (AID 2098).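 Also: luciferase reports HSF-1 transcriptional activity via heat shock element; 0% = median of DMSO wells and -100% = zero luminescence signal.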 The settings on record: NIH3T3-HGL HSE-luciferase, MG132-induced, luminescence 8 h; stronger effect = lower value; screened at 7.5 µM (by protocol). For orientation: In a reporter assay the amount or activity of a reporter protein is the signal.
As to `COc1cccc(OC)c1C(=O)Nc1sc2c(c1C(N)=O)CCCC2`, the activity change, negative = inhibition is -3.68% (inactive).

For the molecule `O=C(NC1CCCCC1)c1ccc(CNc2c(N3CCOCC3)c(=O)c2=O)cc1`, the activity change, negative = inhibition was -0.199% (inactive).

On to `COc1ccc(Cl)cc1C=CC=Nc1ccc(S(N)(=O)=O)cc1`, for which the activity change, negative = inhibition was -18.4% (inactive).

As for `Cc1ccc(C(=O)N/N=C/c2cccc3ccccc23)cn1`, the activity change, negative = inhibition is 2.62% (inactive).

In the case of `COc1ccc(C(=O)NNC(=O)c2cnccn2)cc1[N+](=O)[O-]`, the activity change, negative = inhibition was -85.3% (active).

In the case of `COc1ccc(Nc2ncnc3sc(-c4ccccc4)cc23)c(OC)c1`, the activity change, negative = inhibition is -2.06% (inactive).

Consider `COc1ccccc1CNS(=O)(=O)c1cc2c3c(c1)CCC(=O)N3CCC2`, for which the activity change, negative = inhibition is -0.185% (inactive).

For the molecule `Brc1ccc(C2=CC(c3ccco3)n3ncnc3N2)cc1` (stereo not drawn), the activity change, negative = inhibition was -56.9% (active).

`COC(=O)Cc1[nH]n(-c2nc3ccccc3s2)c(=O)c1C(C)=Nc1ccc(OC)cc1`: the activity change, negative = inhibition is -58.9% (active).

`CCCCn1c(N)c(N(CC(C)C)C(=O)c2ccc(-n3c(C)ccc3C)cc2)c(=O)[nH]c1=O`: the activity change, negative = inhibition was -2.25% (inactive).

As for `CN(C(=O)COC(=O)c1ccc(Br)o1)c1c(N)n(Cc2ccccc2)c(=O)[nH]c1=O`, the activity change, negative = inhibition was -3.83% (inactive).

Turning to `COc1cc(/C=N/n2c(C)n[nH]c2=S)ccc1OCc1ccccc1`, the activity change, negative = inhibition is -2.45% (inactive).

On to `Cc1ccc(C)c(N2CCN(C(=O)CCCCn3c(=O)[nH]c4ccccc4c3=O)CC2)c1`, for which the activity change, negative = inhibition was 1.8% (inactive).

Regarding `O=C(Nc1ccccc1Cl)Nn1cnnc1`, the activity change, negative = inhibition is -3.45% (inactive).

As for `CCOc1ccc2nc(NC(=O)c3cc([N+](=O)[O-])ccc3N3CCOCC3)sc2c1`, the activity change, negative = inhibition is -61.5% (active).

On to `O=C(COC(=O)Cn1[nH]c(=O)c2ccccc2c1=O)Nc1c(Cl)cccc1C(F)(F)F`, for which the activity change, negative = inhibition is -1.35% (inactive).

Take `CN(Cc1ccccc1F)C(=O)C(Cc1ccccc1)NC(=O)c1ccccc1` (stereo not drawn): the activity change, negative = inhibition was 1.87% (inactive).

`CC(=NCc1ccco1)c1c(C(F)(F)F)[nH]n(-c2nc3ccccc3s2)c1=O`: the activity change, negative = inhibition was -32.4% (inactive).

In the case of `Cc1ccnc(NS(=O)(=O)c2ccc(NC(=O)c3oc4ccccc4c3C)cc2)n1`, the activity change, negative = inhibition was -1.33% (inactive).

Regarding `CCC(C)(NC(=O)c1ccccn1)C(=O)NC1CCCCC1` (stereo not drawn), the activity change, negative = inhibition was -54.6% (active).

As to `O=c1oc2ccccc2cc1-c1cn(-c2ccccc2)c(=S)[nH]1`, the activity change, negative = inhibition is -88.1% (active).

With `O=C(NC1CCCCC1)c1ccc(-c2ccc(Cl)cc2)o1`, the activity change, negative = inhibition was 43.4% (inactive).

With `COC(=O)C1=CN(C)C=C(C(=O)OC)C1c1ccc(Cl)cc1Cl`, the activity change, negative = inhibition is 6.26% (inactive).

Turning to `N#CCCN(C(=O)COC(=O)c1ccc(S(=O)(=O)N2CCCCCC2)cc1)c1ccccc1`, the activity change, negative = inhibition is 0.525% (inactive).

For `Cc1ccc(OCC(=O)Oc2ccccc2[N+](=O)[O-])cc1`, the activity change, negative = inhibition is -1.37% (inactive).

In the case of `CC1(C)S[C@@H]2[C@H](NC(=O)COc3ccccc3)C(=O)N2C1C(=O)OCc1ccccc1` (stereo partly drawn), the activity change, negative = inhibition is 5.03% (inactive).

`O=C(c1cc(-c2ccco2)nc2ccccc12)N(Cc1nnc(-c2ccc(Cl)cc2)o1)C1CC1`: the activity change, negative = inhibition is 8.92% (inactive).

Take `CCOc1ccc(N(CC(=O)NC2CCCCCC2)S(=O)(=O)c2c(C)[nH]c(=O)[nH]c2=O)cc1`: the activity change, negative = inhibition is -0.37% (inactive).

In the case of `Cc1ccc(C(CNC(=O)Nc2ccccc2)N2CCN(C)CC2)cc1` (stereo not drawn), the activity change, negative = inhibition was -9.11% (inactive).

For `O=C1CN(C(=O)COC(=O)c2cnc(Cl)c(Cl)c2)c2ccccc2N1`, the activity change, negative = inhibition was 6.76% (inactive).

With `Cc1ccc(S(=O)(=O)NC(C)C(=O)NCc2ccc(Cl)cc2)cc1` (stereo not drawn), the activity change, negative = inhibition is -3.78% (inactive).

Consider `O=C(CSc1nn(-c2ccc(F)cc2)c(=S)s1)NC1CCS(=O)(=O)C1` (stereo not drawn), for which the activity change, negative = inhibition is 2.24% (inactive).

As for `O=C1COc2ccc(S(=O)(=O)Nc3ccc(OC(F)(F)F)cc3)cc2N1`, the activity change, negative = inhibition was 2.92% (inactive).

As for `O=C1CCc2cc(S(=O)(=O)Nc3ccc(C(F)(F)F)cc3)cc3c2N1CC3`, the activity change, negative = inhibition is -0.158% (inactive).

For the molecule `CCC(=O)N(Cc1cc2cc(OC)ccc2[nH]c1=O)c1ccccc1C`, the activity change, negative = inhibition is -6.72% (inactive).

In the case of `COc1ccc(Cn2c(=O)sc3ccccc32)cc1OC`, the activity change, negative = inhibition was -4.6% (inactive).

Consider `O=C(NCC(=O)N1CCCC(C(F)(F)F)C1)c1ccccc1F` (stereo not drawn), for which the activity change, negative = inhibition is -2.16% (inactive).

Consider `CCOc1ccc(S(=O)(=O)NCCC(=O)N2CCCCCCC2)cc1`, for which the activity change, negative = inhibition is 1.97% (inactive).

`CN1CCN(C2Cc3ccc(Cl)cc3Sc3ccc(F)cc32)CC1` (stereo not drawn): the activity change, negative = inhibition was -0.795% (inactive).

Take `COc1ccc(C)cc1NC(=O)CSc1nnc2ccc(-c3ccccn3)nn12`: the activity change, negative = inhibition was -4.51% (inactive).

On to `O=C(Nc1cccc2ncccc12)c1ccc(-c2ccc(Cl)cc2Cl)o1`, for which the activity change, negative = inhibition is 8.41% (inactive).

Take `Cc1nc2ccc(C(=O)N(C)CC3CCCN(CCc4ccc(Cl)cc4)C3)cc2[nH]1` (stereo not drawn): the activity change, negative = inhibition is -3.74% (inactive).

For `Cc1cc(C(=O)COC(=O)C2CC2)c(C)n1-c1ccc(F)cc1`, the activity change, negative = inhibition is -71.9% (active).

As for `COc1ccccc1NC(=O)[C@H](COCc1ccccc1)NC(=O)OC(C)(C)C`, the activity change, negative = inhibition is -65.5% (active).

Turning to `O=C(Nc1nnc(S(=O)(=O)N2CCOCC2)s1)c1cccc(Br)c1`, the activity change, negative = inhibition was 4.12% (inactive).

For the molecule `O=C1[C@H]2[C@@H](c3ccc(Cl)cc3)N3C(=O)N(c4cccc(F)c4)C(=O)[C@@]3(Cc3ccccc3)[C@H]2C(=O)N1C1CCCCC1`, the activity change, negative = inhibition was 8.08% (inactive).

On to `COc1cc(C(=O)NN(CCC#N)C2=NS(=O)(=O)c3ccccc32)cc(OC)c1OC`, for which the activity change, negative = inhibition is -1.4% (inactive).

Consider `Cc1ccc(NC(=O)CN(C)C(=O)c2ccc(Br)o2)cc1`, for which the activity change, negative = inhibition was 0.545% (inactive).

As for `O=C(Nc1cccc2c1CCCC2)c1ccc(F)cc1`, the activity change, negative = inhibition is -2.27% (inactive).

As for `Brc1ccc2nc(N3CCCC3)sc2c1`, the activity change, negative = inhibition was 22% (inactive).

As to `CCN1CCN(C(=O)/C=C\C(=O)O)CC1`, the activity change, negative = inhibition is -4.12% (inactive).

Consider `O=C(COC(=O)c1cnccn1)Nc1ccc(Cl)cc1C(F)(F)F`, for which the activity change, negative = inhibition was -5.67% (inactive).

Take `COc1ccc2oc(C(=O)OCC(=O)N(CC(C)C)c3c(N)n(Cc4ccccc4)c(=O)[nH]c3=O)c(C)c2c1`: the activity change, negative = inhibition is 1.6% (inactive).

As to `Cc1cc(/C=N/n2cnnc2)c(C)n1-c1ccc2ncccc2c1`, the activity change, negative = inhibition is -11.6% (inactive).

Consider `COc1ccc(S(=O)(=O)NC(C)C(=O)Nc2cccc([N+](=O)[O-])c2)cc1` (stereo not drawn), for which the activity change, negative = inhibition was -3.53% (inactive).

With `COc1ccc(CNC(=O)C2CCCC2)cc1`, the activity change, negative = inhibition was -0.797% (inactive).

As to `Cc1ccc(S(=O)(=O)NCCC(=O)OCC(=O)N(C)c2ccccc2)cc1`, the activity change, negative = inhibition was 7.6% (inactive).

On to `CCn1ccnc1CN(C)C(=O)c1cc(COc2ccc(Cl)cc2OC)on1`, for which the activity change, negative = inhibition is -51.9% (active).
